# Key:
# Assay in all cases: yeast three-hybrid, YBZ-1, SC-Leu-His + 0.5 mM 3-AT, 4 days
# Conditions in all cases: tags: N-Gal4 AD-HA kept; label: inside an RPR1-promoter hybrid RNA with tandem MS2 sites; ssRNA
# [1] = biological target: PUM1 PUF domain R5-KHW (Homo sapiens, UniProt Q14671 828-1176, C1007K;R1008H;Q1011W)
# Procedure, shortened: (§1)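 Pumilio-1 PUF domain libraries, randomized (NNK) at the three base-contacting residues of each repeat, were co-expressed with matching RNA elements from a centromeric plasmid in strain YBZ-1 (LexA–MS2 coat fusion, HIS3 reporter). Transformants were plated on SC-Leu (input) and SC-Leu-His + 0.5 mM 3-AT (selection) for four days, and repeat regions were PCR-amplified and Illumina-sequenced. The interaction score is the log2 change in variant frequency from input to selection, with pseudocount 1 where absent.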
# [2] = biological target: PUM1 PUF domain R5-LYC (Homo sapiens, UniProt Q14671 828-1176, C1007L;R1008Y;Q1011C)
# Procedure, shortened: as §1
# [3] = biological target: PUM1 PUF domain R4-VPA (Homo sapiens, UniProt Q14671 828-1176, N971V;H972P;Q975A)
# Procedure, shortened: as §1
# [4] = biological target: PUM1 PUF domain R4-DHL (Homo sapiens, UniProt Q14671 828-1176, N971D;Q975L)
# Procedure, shortened: as §1
# [5] = biological target: PUM1 PUF domain R4-NNH (Homo sapiens, UniProt Q14671 828-1176, H972N;Q975H)
# Procedure, shortened: as §1
# [6] = biological target: PUM1 PUF domain R4-PYL (Homo sapiens, UniProt Q14671 828-1176, N971P;H972Y;Q975L)
# Procedure, shortened: as §1
# [7] = biological target: PUM1 PUF domain R4-CMS (Homo sapiens, UniProt Q14671 828-1176, N971C;H972M;Q975S)
# Procedure, shortened: as §1
# [8] = biological target: PUM1 PUF domain R5-GVE (Homo sapiens, UniProt Q14671 828-1176, C1007G;R1008V;Q1011E)
# Procedure, shortened: as §1
# [9] = biological target: T1, PUM1 PUF domain R6-VWY (Homo sapiens, UniProt Q14671 828-1176, N1043V;Y1044W;Q1047Y)
# T1 sequence: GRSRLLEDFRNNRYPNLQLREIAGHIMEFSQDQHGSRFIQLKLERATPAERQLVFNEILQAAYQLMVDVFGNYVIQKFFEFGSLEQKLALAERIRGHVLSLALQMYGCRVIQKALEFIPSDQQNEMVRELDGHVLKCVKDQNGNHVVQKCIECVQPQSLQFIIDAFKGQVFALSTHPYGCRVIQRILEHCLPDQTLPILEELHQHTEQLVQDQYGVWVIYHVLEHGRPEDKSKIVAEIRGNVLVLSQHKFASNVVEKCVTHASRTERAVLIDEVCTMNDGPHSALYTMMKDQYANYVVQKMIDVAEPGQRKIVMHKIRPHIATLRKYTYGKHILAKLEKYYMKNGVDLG
# Procedure, shortened: as §1
# [10] = biological target: PUM1 PUF domain R1-KCV (Homo sapiens, UniProt Q14671 828-1176, S863K;R864C;Q867V)
# Procedure, shortened: as §1
sequence,measurement,setting,value
GGCUAGAACUAGUGGAUCCCCCGGCGCCCGGCGGCUCGAGCCCGGGUAAGUGUUAAUAGUCUGCAUGCCGCCGGGCGCCAUGCCUGCAGGUCGACUCUAGAAAACAUG,binding signal,[1],3.92 log2 enrichment (interaction score)
same,binding signal,[2],2.27 log2 enrichment (interaction score)
GGCUAGAACUAGUGGAUCCCCCGGCGCCCGGCGGCUCGAGCCCGGGUAAGUGUAUAUAGUCUGCAUGCCGCCGGGCGCCAUGCCUGCAGGUCGACUCUAGAAAACAUG,binding signal,[3],3.26 log2 enrichment (interaction score)
same,binding signal,[4],3.13 log2 enrichment (interaction score)
same,binding signal,[5],2.5 log2 enrichment (interaction score)
same,binding signal,[6],3.32 log2 enrichment (interaction score)
same,binding signal,[7],3.01 log2 enrichment (interaction score)
GGCUAGAACUAGUGGAUCCCCCGGCGCCCGGCGGCUCGAGCCCGGGUAAGUGUGAAUAGUCUGCAUGCCGCCGGGCGCCAUGCCUGCAGGUCGACUCUAGAAAACAUG,binding signal,[8],3.01 log2 enrichment (interaction score)
GGCUAGAACUAGUGGAUCCCCCGGCGCCCGGCGGCUCGAGCCCGGGUAAGUGUAAAUAGUCUGCAUGCCGCCGGGCGCCAUGCCUGCAGGUCGACUCUAGAAAACAUG,binding signal,[3],1.54 log2 enrichment (interaction score)
same,binding signal,[4],2.49 log2 enrichment (interaction score)
same,binding signal,[2],3.33 log2 enrichment (interaction score)
GGCUAGAACUAGUGGAUCCCCCGGCGCCCGGCGGCUCGAGCCCGGGUAAGUGUACAUAGUCUGCAUGCCGCCGGGCGCCAUGCCUGCAGGUCGACUCUAGAAAACAUG,binding signal,[3],1.62 log2 enrichment (interaction score)
same,binding signal,[7],2.83 log2 enrichment (interaction score)
GGCUAGAACUAGUGGAUCCCCCGGCGCCCGGCGGCUCGAGCCCGGGUAAGUGAAAAUAGUCUGCAUGCCGCCGGGCGCCAUGCCUGCAGGUCGACUCUAGAAAACAUG,binding signal,[9],3.66 log2 enrichment (interaction score)
GGCUAGAACUAGUGGAUCCCCCGGCGCCCGGCGGCUCGAGCCCGGGUAAGUGUCAAUAGUCUGCAUGCCGCCGGGCGCCAUGCCUGCAGGUCGACUCUAGAAAACAUG,binding signal,[1],2.97 log2 enrichment (interaction score)
GGCUAGAACUAGUGGAUCCCCCGGCGCCCGGCGGCUCGAGCCCGGGUAAGUGUAAAUUGUCUGCAUGCCGCCGGGCGCCAUGCCUGCAGGUCGACUCUAGAAAACAUG,binding signal,[10],3.99 log2 enrichment (interaction score)
